ELG1 genotoxic: induces genotoxicity in HEK293T cells with luciferase-tagged ELG1; HEK293T ELG1-luciferase reporter, luminescence, 16 h; Potency, µM (top dose mostly 46 µM), hits mostly activators; actives 1.3% (n = 330,000); note: nearly all actives have a fitted effect of over 60% in size
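Cells (2,000/well) expressing the ELG1-luciferase fusion are dosed by pin tool and kept 16 hr at 37 °C, 5% CO2. Signal comes from ONE-Glo luciferase reagent after 30 min at room temperature.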
SMN2 splice enh: enhancers of SMN2 splice variant expression | actives 2.8% (n = 210,000) | HEK293 SMN2-luciferase splicing reporter, luminescence, 30-36 h | Potency, µM (highest dose often 46.1 µM), usual class: activators; note: nearly all actives have a fitted effect of over 55% in size
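HEK293 cells carry an SMN2 […]–luciferase reporter in which exon 7 inclusion puts luciferase in frame. Cells were plated 10-12 h before compound addition, then incubated 30-36 h at 37C. ONE-Glo luminescence was read; sodium butyrate at 4.5 mM final served as control.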
FLuc modulator: counter-screen for miR-21 project: firefly luciferase inhibitors or activators; actives 6.9% (n = 360,000); Potency, µM (doses to about 57.5 µM), actives largely listed as inhibitors; P08659; purified FLuc, Km substrates, luminescence inhibition; note: nearly all actives have a fitted effect of over 55% in size
Target sequence (P08659 whole entry, looked up): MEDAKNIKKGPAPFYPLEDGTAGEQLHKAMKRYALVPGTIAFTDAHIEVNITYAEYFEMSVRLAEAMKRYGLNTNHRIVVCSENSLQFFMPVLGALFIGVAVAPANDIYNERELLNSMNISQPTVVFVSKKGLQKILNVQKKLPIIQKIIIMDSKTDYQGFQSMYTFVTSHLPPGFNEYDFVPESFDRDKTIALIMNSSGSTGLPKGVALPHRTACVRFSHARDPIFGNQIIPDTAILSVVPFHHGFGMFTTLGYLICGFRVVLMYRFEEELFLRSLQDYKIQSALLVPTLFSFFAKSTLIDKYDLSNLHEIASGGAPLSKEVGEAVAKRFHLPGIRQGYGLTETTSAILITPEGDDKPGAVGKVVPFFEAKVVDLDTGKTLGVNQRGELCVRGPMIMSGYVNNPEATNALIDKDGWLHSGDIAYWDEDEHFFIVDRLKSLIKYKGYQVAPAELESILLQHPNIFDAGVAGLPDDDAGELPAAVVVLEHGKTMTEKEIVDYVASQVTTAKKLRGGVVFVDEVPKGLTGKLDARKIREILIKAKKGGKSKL
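Purified P. pyralis luciferase (10nM final) with 10uM D-luciferin and 10uM ATP (Km levels) in 50mM Tris acetate pH 7.5, 10mM Mg acetate, 0.01% Tween-20, 0.05% BSA; qHTS 6-point titration, ~60 µM downward; luminescence read.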
NPC1 promoter act: NPC1 promoter activation; Huh7 NPC1 promoter luciferase reporter, 24 h; Potency, µM (top dose mostly 9.22 µM), actives largely listed as activators; actives 2.4% (n = 320,000); AID 485313; note: nearly all actives have a fitted effect of over 60% in size
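NPC1 promoter–luciferase Huh7 cells; 24 h compound; luminescence.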
Rab9 promoter act: activators of Rab9 promoter; Huh7 Rab9 promoter-luciferase reporter, luminescence, 24 h; actives 2.8% (n = 320,000); Potency, µM (highest dose often 9.22 µM), actives largely listed as activators; note: nearly all actives have a fitted effect of over 60% in size
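Huh7 cells stably carrying a Rab9 promoter-luciferase reporter, 1500 cells per well in OP-MEM I with 10% FBS, treated with compound 24 hours at 37C. Luciferase activity read by luminescence after 10 minutes with Amplite reagent.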
Large screens that a line does not name were inactive. Compounds with a hit are over-represented: about 7.5% of the library has one in this group of screens. Calls come from the whole dose curve; as a rule, active = well fitted curve in the direction sought with a large enough effect; inconclusive = small, poorly fitted or top-dose-only effect, or another doubt; inactive = no such curve, though single readings can be large; an effect the other way counts as inactive or inconclusive.

c1ccc(-c2cnc(-c3cccnc3)o2)cc1	ELG1 genotoxic inconclusive, FLuc modulator 15µM, NPC1 promoter act inconclusive, Rab9 promoter act inconclusive
O=C(CCNS(=O)(=O)c1cccs1)N1CCN(c2cccc(C(F)(F)F)c2)CC1	none (no result: SMN2 splice enh, FLuc modulator)
CC(C)OCC(O)CS(=O)(=O)Cc1ccccc1 (stereo not given)	none
N#C/C(=C(/O)CN1CCCC1)c1nc(-c2ccccc2)cs1	ELG1 genotoxic inconclusive, FLuc modulator 19µM, NPC1 promoter act 4µM, Rab9 promoter act 3.2µM (no result: SMN2 splice enh)
COc1ccc(NC(=O)CSc2nc(O)cc(=O)[nH]2)c(OC)c1	none (no result: SMN2 splice enh)
COCCCNC1=C(Cl)C(=O)c2ccccc2C1=O	FLuc modulator inconclusive (no result: SMN2 splice enh)
COc1ccc(-c2c(-c3cc(OC)c(OC)c(OC)c3)noc2C)cn1	ELG1 genotoxic inconclusive, FLuc modulator inconclusive (no result: SMN2 splice enh)
CN(C)c1ccc(/C=C/C#N)cc1	FLuc modulator inconclusive (no result: SMN2 splice enh)
COc1ccc(C(=O)NNc2ccccc2)cc1OC	none
Cc1ccc2c(c1)c1ncnc(N3CCC4(CC3)OCCO4)c1n2C	SMN2 splice enh inconclusive, FLuc modulator 10.7µM
COc1ccc(OCC(=O)Nc2cccc(OC)c2)cc1	ELG1 genotoxic inconclusive (no result: SMN2 splice enh)
CCOC(=O)c1ccc(NC(=O)N(CC)CC)cc1	ELG1 genotoxic 16µM, SMN2 splice enh 11µM, FLuc modulator 19µM, NPC1 promoter act inconclusive, Rab9 promoter act 2.5µM
Cc1ccc(NC(=S)N(CCN(C)C)Cc2cccs2)cc1	none
O=C(ON=C1CCN(S(=O)(=O)c2ccccc2)CC1)c1ccccc1	none
Cc1c(Cl)cccc1Nc1nc(N)nc(CSc2ncccn2)n1	ELG1 genotoxic 16µM, FLuc modulator inconclusive, Rab9 promoter act inconclusive
CCN1CCN(Cc2ccc(NC(=O)c3ccc(C)c(NC(=O)c4ccc5n[nH]nc5c4)c3)cc2C(F)(F)F)CC1	FLuc modulator 19µM (no result: SMN2 splice enh)
Fc1ccccc1OCCSc1ncnc2nc[nH]c12	ELG1 genotoxic inconclusive, SMN2 splice enh inconclusive, FLuc modulator inconclusive, Rab9 promoter act inconclusive
Clc1ccc2nc(CSc3nnc4ccccn34)cn2c1	ELG1 genotoxic 8.2µM, SMN2 splice enh 10µM, FLuc modulator 7.57µM, NPC1 promoter act 0.501µM, Rab9 promoter act 1µM
COc1ccccc1/C=C/C(=O)/C=C/c1ccccc1O	FLuc modulator 3.4µM (no result: SMN2 splice enh)
COc1ccc(OC)c(C2CC(=O)Nc3ccc4ccccc4c32)c1 (stereo not given)	none (no result: ELG1 genotoxic, NPC1 promoter act, Rab9 promoter act)
Cc1cc(C(=O)Cn2ncc(Cl)c(Cl)c2=O)c(C)n1CC(F)(F)F	SMN2 splice enh inconclusive, FLuc modulator 15.1µM
Cc1ccc(C)c(-n2ccnc2SCC(=O)c2c(N)n(C3CC3)c(=O)[nH]c2=O)c1	none (no result: SMN2 splice enh, FLuc modulator)
Clc1ccccc1Nc1nc2ccccc2o1	ELG1 genotoxic inconclusive, FLuc modulator 1.69µM, NPC1 promoter act inconclusive, Rab9 promoter act 0.794µM (no result: SMN2 splice enh)
COC(=O)c1sccc1NC(=O)c1cc2c(s1)CCCC2	FLuc modulator 8.5µM, Rab9 promoter act inconclusive
COc1ccc(C(c2nnnn2C(C)C)N2CCN(C(=O)c3ccco3)CC2)cc1 (stereo not given)	none (no result: SMN2 splice enh)
COC(=O)Nc1nnc(/C=C/c2ccccc2)s1	ELG1 genotoxic inconclusive, SMN2 splice enh 20µM, FLuc modulator 5.36µM
O=[N+]([O-])c1nn(-c2ccc3c(c2)OCCO3)n(O)c1=Nc1ccc(Cl)cc1	FLuc modulator inconclusive
C/C(=N/N=C(/C)c1cccs1)c1cccs1	ELG1 genotoxic inconclusive, FLuc modulator 4.78µM, NPC1 promoter act inconclusive, Rab9 promoter act inconclusive (no result: SMN2 splice enh)
CCC(C)(C)NC(=O)C(c1ccc(OC)cc1)N(Cc1cccs1)C(=O)CCC(=O)Nc1cc(C)on1 (stereo not given)	Rab9 promoter act 0.63µM
COc1ccc(Nc2nc3ccccc3n2C)cc1	FLuc modulator 15µM, NPC1 promoter act 2.5µM, Rab9 promoter act 3.2µM (no result: SMN2 splice enh)
O=C(NNc1nc2ccccc2s1)C1CC1	none
CCNC(=O)c1c(NC(=O)Cc2coc3cc(C)ccc23)sc2c1CCCC2	none (no result: ELG1 genotoxic, NPC1 promoter act, Rab9 promoter act)
COc1cccc(NC(=O)c2ccccc2-c2nc(-c3ccc(Cl)cc3)no2)c1	FLuc modulator 13µM
